In PubChem BioAssay AID1259318 (Sanford-Burnham Center for Chemical Genomics, 2017):
In all, about 370,000 compounds went through this assay and about 3,000 (0.81%) were called active.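 The calls were made as follows: active = activity above about 14% (limit read from the data; passing the limit was not always enough); inactive = the rest.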 This excerpt belongs to a sample that is enriched for actives.

target: Nuclear receptor subfamily 1 group D member 1 (Homo sapiens) (UniProt P20393); assay: Rev-erbα–DNA interaction modulation – biochemical, FITC-DNA, fluorescence polarization, uHTS, primary screen (AID 1259318); details: Rev-erbα–FITC-DNA binding, 90 min, at 10 µM, hits give high values;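 also: 0% = DMSO wells with 35 nM protein and 100% = DMSO wells with 750 nM protein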
Sequence (P20393 whole entry, looked up): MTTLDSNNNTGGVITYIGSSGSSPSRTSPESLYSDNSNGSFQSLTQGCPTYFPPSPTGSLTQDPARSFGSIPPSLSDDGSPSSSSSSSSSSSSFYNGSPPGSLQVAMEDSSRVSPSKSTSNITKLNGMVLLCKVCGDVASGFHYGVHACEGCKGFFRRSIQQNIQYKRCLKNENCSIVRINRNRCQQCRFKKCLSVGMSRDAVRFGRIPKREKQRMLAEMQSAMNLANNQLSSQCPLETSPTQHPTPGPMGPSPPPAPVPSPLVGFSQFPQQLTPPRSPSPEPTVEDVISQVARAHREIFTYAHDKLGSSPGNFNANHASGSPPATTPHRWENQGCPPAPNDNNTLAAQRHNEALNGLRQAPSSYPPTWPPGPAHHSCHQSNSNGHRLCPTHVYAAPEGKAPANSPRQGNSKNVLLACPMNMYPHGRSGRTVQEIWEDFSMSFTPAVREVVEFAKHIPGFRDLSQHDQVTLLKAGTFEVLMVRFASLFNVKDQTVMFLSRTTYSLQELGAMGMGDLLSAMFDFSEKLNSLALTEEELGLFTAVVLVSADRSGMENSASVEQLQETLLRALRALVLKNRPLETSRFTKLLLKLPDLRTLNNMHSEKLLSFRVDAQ

Row | Compound | activity
1 | COc1ccc(C(=O)NCC2CCCCC2)cc1S(=O)(=O)N1CCCC1 | 3.18% (inactive)
2 | CCOc1ccc2cc(C#N)c(SCC(=O)OC)nc2c1 | 116% (active)
3 | CCOC(=O)c1ccc(NC(=O)c2c(NCc3ccccc3)[nH]c(=O)[nH]c2=O)cc1 | 19.9% (active)
4 | O=C(CCn1c(SCC(=O)c2ccccc2)nc2ccccc2c1=O)NCc1ccc(F)cc1 | 26.1% (active)
5 | CCOc1cc(-c2noc(CCC(=O)N3CCOCC3)n2)ccc1OC | -5.84% (inactive)
6 | CC(=O)c1c(C)n([O-])c2ccccc2[n+]1=O | 4.5% (inactive)
7 | CS(=O)(=O)N(Cc1ccccc1)c1ccc(C(=O)NN=C2CCCCCC2)cc1 | 1.02% (inactive)
8 | Cc1cc2oc(=O)cc(-c3ccccc3)c2c(C)c1-c1ccc(OC(F)(F)F)cc1 | -5.77% (inactive)
9 | COc1ccc(S(=O)(=O)N2CCSCC2)cc1 | -4.2% (inactive)
10 | COc1ccc(S(=O)(=O)N2CCN(c3ncnc4c(-c5ccccc5)nsc34)CC2)cc1 | 27.5% (active)
11 | COc1cc2c(cc1NC(=O)CN1CCN(S(=O)(=O)c3ccc(F)cc3)CC1)oc1ccccc12 | 14.1% (active)
12 | CCOc1ccccc1N1CCN(C(=S)Nc2ccc(S(N)(=O)=O)cc2)CC1 | -6.97% (inactive)
13 | CCOC(=O)C1CCN(C(=O)C(C)(C)NC(=O)Nc2ccc(F)c(F)c2)CC1 | -2.08% (inactive)
14 | COc1ccc(CN(CCN2CCOCC2)C(=O)c2ccc(C)cc2)cc1OC | -7.19% (inactive)
15 | Cc1c(Br)cc(C(=O)N2CCCCCC2)c(C)c1C | -0.12% (inactive)
16 | COc1ccc(S(=O)(=O)N2CCCCC2)cc1NC(=O)COc1ccccc1 | 1.75% (inactive)
17 | COc1ccc(-c2csc3ncnc(N4CCN(S(=O)(=O)c5cccc(F)c5)CC4)c23)cc1 | 3.12% (inactive)
18 | CC(C)(C)CC(C)(C)NCC(O)COCCOc1ccc(Br)cc1 (centres undefined) | -2.77% (inactive)
19 | Cc1ccc(S(=O)(=O)c2c[nH]c3ccc(C)cc3c2=O)cc1 | 4.77% (inactive)
20 | CCc1ccc(C(=O)NNC(=O)C2CCN(c3ncnc4sc(C)c(C)c34)CC2)cc1 | -5.39% (inactive)
21 | Cc1nc2nc(SCC(=O)c3ccccc3)[nH]c2cc1Br | 34.1% (active)
22 | COc1ccc(C(=O)CN2C(=O)NC3(CCc4ccccc43)C2=O)c(OC)c1 (centres undefined) | 6.28% (inactive)
23 | O=C(CNC(=O)c1ccc(Cl)cc1Cl)NCC(=O)Nc1ccccc1N1CCOCC1 | -3.17% (inactive)

Row | Compound | activity
24 | CCOC(=O)c1sc(NC(=O)CCN2CCOCC2)c(C(=O)OCC)c1C | 30.6% (active)
25 | COc1ccc(-c2csc(NC(=O)c3ccc(N4C(=O)CCC4=O)cc3)n2)cc1OC | 19.3% (active)
26 | COc1cc(OC)cc(-c2nc(=S)n3ccsc3n2)c1 | 14.2% (active)
27 | O=C(N/N=C/c1ccc(OCC2COCCO2)cc1)c1ccc(Br)cc1 (centres undefined) | -0.42% (inactive)
28 | O=C(O)CCC(=O)O | -4.29% (inactive)
29 | COc1ccc(CCNC(=O)CSc2nc(-c3ccc(OC)c(OC)c3)ccc2C#N)cc1 | 56% (active)
30 | O=C(Nn1c(SCc2ccc([N+](=O)[O-])cc2)nc2ccccc2c1=O)c1ccc(F)cc1 | 0.27% (inactive)
31 | Cc1cc(Br)ccc1NC(=O)c1cnc(N2CCN(c3ccccn3)CC2)c2ccccc12 | 0.52% (inactive)
32 | COc1ccc(CN2C/C(=C/c3ccccc3)N3C(=O)C[C@@H](c4ccccc4)N=C23)c(OC)c1 | -2.77% (inactive)
33 | CCCCOc1ccc(N(CC(=O)NC(C)C)C(=O)CCC(=O)Nc2ccccn2)cc1 | -9.8% (inactive)
34 | COc1ccc(CN2C(=O)C(CC(=O)NCCCCc3ccccc3)CC(C(=O)N3CCOCC3)=C2C)cc1 (centres undefined) | 0.56% (inactive)
35 | CCN(CC)c1ccc(/C=N/NC(=O)CNC(=O)c2cccs2)cc1 | 0.7% (inactive)
36 | Cc1nc2nc(SCC(=O)Nc3cccc(F)c3)[nH]c2cc1Br | 43.6% (active)
37 | c1ccc(CSc2ncnc3c2sc2nc(N4CCOCC4)c4c(c23)CCCC4)cc1 | 158% (active)
38 | COC(=O)c1ccc(OCC(O)CN(CCO)CC(O)Cn2ccc3ccccc32)cc1 (centres undefined) | 4.36% (inactive)
39 | C[C@H]1CCC/C=C/C(=O)c2c(O)cc(O)cc2CC(=O)O1 | -5.09% (inactive)
40 | CC(NC(=O)C(C)(C)C)C(c1cccs1)N1CCN(Cc2ccccc2)CC1 (centres undefined) | -5.62% (inactive)
41 | CCCC1CCC2(CCCN2CCOC(=O)NCc2ccccc2)CC1 (centres undefined) | 4.94% (inactive)
42 | CC(C)OCCCNC(=O)CN1C(=O)/C(=C/c2ccccc2F)Oc2ccccc21 | 25% (active)
43 | C=CCN1C(=O)[C@@H](CC(=O)NCC2CCCCC2)[C@]2(C(=O)OC)CCCCC=C12 | 8.08% (inactive)
44 | Cc1ccn2c(=O)nc(SCC(=O)NCc3ccc(F)cc3)nc2c1 | 10.3% (inactive)
45 | COC(=O)Cn1c2ccc(C)cc2c2nc(C)sc21 | 5.92% (inactive)
46 | CCN(CC)CCCNC(=O)c1ccc2c(=O)n(Cc3ccc4c(c3)OCO4)c(=S)[nH]c2c1 | -2.35% (inactive)

Row | Compound | activity
47 | COc1ccc(-c2cc(-c3nnc(SCC(=O)Nc4cccc5ccccc45)n3N)[nH]n2)cc1 | -0.24% (inactive)
48 | Cc1ccc2c(C(=O)CN3CCCC3)c(C)[nH]c2c1 | -0.66% (inactive)
49 | CC(=O)Nc1sc2c(c1C(c1cccc(F)c1)N1CCN(CCO)CC1)CCCC2 (centres undefined) | -4.11% (inactive)
50 | CCOc1ncccc1C(=O)N(CC)CC(=O)Nc1ccc(NC(C)=O)cc1 | -1.37% (inactive)
51 | Cc1ccc(CNCc2ccc3c(c2)OCO3)c(C)c1 | -1.18% (inactive)
52 | O=C(CN1C(=O)/C(=C/c2ccccc2F)Sc2ccccc21)NCc1cccnc1 | -1.22% (inactive)
53 | CS(=O)(=O)c1ccc2nc(NC(=O)c3ccc(N4CCCC4=O)cc3)sc2c1 | 41.6% (active)
54 | O=C(NCc1ccco1)C1CCCN(S(=O)(=O)c2ccc(Cl)s2)C1 (centres undefined) | -2.05% (inactive)
55 | CCOC(=O)C1=CN(Cc2ccc(Br)cc2)S(=O)(=O)N(C)C1C (centres undefined) | -0.38% (inactive)
56 | Cc1cccc(NC(=O)c2cc(S(=O)(=O)N3CCC4(CC3)OCCO4)ccc2F)c1 | -2.46% (inactive)
57 | Fc1ccc(-c2ccc(-c3nn4c(-c5ccco5)nnc4s3)o2)cc1 | -8.14% (inactive)
58 | O=S(=O)(c1ccccc1)c1nc(Cc2ccccc2)oc1N1CCOCC1 | -4.54% (inactive)
59 | S=C1Nc2cc(Cl)ccc2Sc2ccccc21 | -3.11% (inactive)
60 | CCOC(=O)c1c(C)oc2cc(Br)c(OCC(N)=O)cc12 | 27.8% (active)
61 | CC(=O)c1cc(C#N)c(SCC(=O)Nc2nccs2)nc1C | 30.9% (active)
62 | COc1ccc(S(=O)(=O)N(C)CC(=O)NCCCN2CCOCC2)cc1Cl | 3.3% (inactive)
63 | CCC(C)[C@H]1O[C@]2(CC[C@@H]1C)C[C@@H]1C[C@@H](C/C=C(\C)[C@@H](O[C@@H]3C[C@H](OC)[C@H](O[C@H]4C[C@H](OC)[C@@H](O)[C@H](C)O4)[C@H](C)O3)[C@@H](C)/C=C/C=C3\CO[C@@H]4[C@H](O)C(C)=C[C@@H](C(=O)O1)[C@]34O)O2 (some centres undefined) | 6.63% (inactive)
64 | Cn1sc(=O)c2cc(S(=O)(=O)NC3CC3)ccc21 | -1.88% (inactive)
65 | CCN(CC)c1ccc(NC(=O)CN2CCN(c3ccccn3)CC2)cc1 | -0.51% (inactive)
66 | O=C(CSc1ccc2nnc(-c3ccccc3)n2n1)N1CCCc2ccccc21 | -1.89% (inactive)
67 | C=CCN1[C@H](CC(C)C)COc2cccc(N3CCCC3)c2S1(=O)=O | 5.72% (inactive)
68 | Cc1cc(Br)cn2c(Cc3ccccc3C(F)(F)F)c(-c3ccc(C#N)cc3)nc12 | 16.1% (inactive)
69 | Cc1noc(C)c1CCC(=O)O | 4.26% (inactive)

Row | Compound | activity
70 | CCc1c(-c2ccc(F)cc2)ncn1Cc1cccc(-c2ccccc2)c1 | -5.19% (inactive)
71 | Cc1nc(CNc2ncnc3ccc(-c4ccc5c(c4)OCO5)cc23)cs1 | -0.38% (inactive)
72 | CC(=O)N1CCCN(C2=Nc3ccccc3Sc3ccccc32)CC1 | -0.32% (inactive)
73 | CCc1ccccc1NC(=O)c1cc(-c2ccc3c(c2)OCO3)on1 | 21.2% (active)
74 | CC(C)C(C)(C#N)NC(=O)CSc1nncn1-c1ccccc1 (centres undefined) | 3.69% (inactive)
75 | Cc1cc(C)c(C(=O)CSc2nc(C)cc(=O)[nH]2)c(C)c1 | -1.57% (inactive)
76 | O=S(=O)(c1ccccc1)c1nc(-c2ccccc2F)oc1NCc1cccnc1 | -3.4% (inactive)
77 | Cn1c(=O)c2c(-c3cccc(Br)c3)c(C#N)c(N)nc2n(C)c1=O | -4.07% (inactive)
78 | COc1ccc(Cl)cc1NC(=O)C1CC(=O)N(c2ccc(F)cc2)C1 (centres undefined) | -2.88% (inactive)
79 | c1ccc(-c2cc(-c3nnc4sc(-c5ccccn5)nn34)[nH]n2)cc1 | 22.2% (active)
80 | COc1cccc(NS(=O)(=O)c2ccc3[nH]cc(C(=O)NCCCOC(C)C)c(=O)c3c2)c1 | 5.55% (inactive)
81 | CC1CCCC(C)N1C(=O)COC(=O)COc1ccccc1C#N (centres undefined) | 8.28% (inactive)
82 | CCOC(=O)c1c(NC(=O)C2CC=CCC2C(=O)O)sc(C)c1CC (centres undefined) | -10.6% (inactive)
83 | C=CCN(Cc1ccc2c(c1)OCO2)C(C#CC1CC1)C(C)(C)C (centres undefined) | 0.61% (inactive)
84 | N#Cc1ccccc1Sc1ccccc1C(=O)OCC(=O)NC1CCCCC1 | 61.4% (active)
85 | CC(=O)C1(C(=O)Nc2nccs2)CC(c2ccccc2C(F)(F)F)=NO1 (centres undefined) | 2.17% (inactive)
86 | COC(=O)c1ccc(NC(=O)c2cc(Cl)ccc2OC)cc1 | 46.1% (active)
87 | COC(=O)C12C=C3CC(c4ccccc4)=C3C(=O)N1Cc1[nH]c3ccccc3c1C2 (centres undefined) | -0.17% (inactive)
88 | CCCn1c(N)c(C(=O)CSc2nc3ccccc3c(=O)n2-c2ccc(OC)cc2)c(=O)[nH]c1=O | -7.88% (inactive)
89 | CCCCN(C)Cc1c(C)[nH]c2ccc(Cl)cc2c1=O | 3.27% (inactive)
